A selection: hits, their analogues and other compounds. The true share with any hit is near 2.8%.
IP6K1 inhibitor: blocks human inositol hexakisphosphate kinase 1; activity change, % (series mostly up to about 58 µM); actives 0.81% (n = 140,000); IP6K1 kinase, ADP-Glo luminescence, 2 h; active compounds read low; in the data active = activity change below about -25%
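ADP-Glo luminescence measures ADP made by human IP6K1 during a 2 h RT reaction with ATP/IP6 (mix at 1.3 mM/130 uM); top library doses 57.5 and 19.1 uM final.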
KDM5B inh: blocks human KDM5B histone demethylase activity | AID 1347165 | Q9UGL1 | KDM5B demethylase, FDH-coupled NADH fluorescence (FDH is formaldehyde dehydrogenase) | actives 2.6% (n = 220,000) | Potency, µM (doses to about 57.7 µM), usual class: inhibitors; active = well fitted inhibition curve with a large enough effect; inconclusive = small, poorly fitted or top-dose-only effect; inactive = no such curve, though single readings can be large or run the other way; also: nearly all actives have a fitted effect of over 70% in size
Target sequence (Q9UGL1 whole entry, looked up): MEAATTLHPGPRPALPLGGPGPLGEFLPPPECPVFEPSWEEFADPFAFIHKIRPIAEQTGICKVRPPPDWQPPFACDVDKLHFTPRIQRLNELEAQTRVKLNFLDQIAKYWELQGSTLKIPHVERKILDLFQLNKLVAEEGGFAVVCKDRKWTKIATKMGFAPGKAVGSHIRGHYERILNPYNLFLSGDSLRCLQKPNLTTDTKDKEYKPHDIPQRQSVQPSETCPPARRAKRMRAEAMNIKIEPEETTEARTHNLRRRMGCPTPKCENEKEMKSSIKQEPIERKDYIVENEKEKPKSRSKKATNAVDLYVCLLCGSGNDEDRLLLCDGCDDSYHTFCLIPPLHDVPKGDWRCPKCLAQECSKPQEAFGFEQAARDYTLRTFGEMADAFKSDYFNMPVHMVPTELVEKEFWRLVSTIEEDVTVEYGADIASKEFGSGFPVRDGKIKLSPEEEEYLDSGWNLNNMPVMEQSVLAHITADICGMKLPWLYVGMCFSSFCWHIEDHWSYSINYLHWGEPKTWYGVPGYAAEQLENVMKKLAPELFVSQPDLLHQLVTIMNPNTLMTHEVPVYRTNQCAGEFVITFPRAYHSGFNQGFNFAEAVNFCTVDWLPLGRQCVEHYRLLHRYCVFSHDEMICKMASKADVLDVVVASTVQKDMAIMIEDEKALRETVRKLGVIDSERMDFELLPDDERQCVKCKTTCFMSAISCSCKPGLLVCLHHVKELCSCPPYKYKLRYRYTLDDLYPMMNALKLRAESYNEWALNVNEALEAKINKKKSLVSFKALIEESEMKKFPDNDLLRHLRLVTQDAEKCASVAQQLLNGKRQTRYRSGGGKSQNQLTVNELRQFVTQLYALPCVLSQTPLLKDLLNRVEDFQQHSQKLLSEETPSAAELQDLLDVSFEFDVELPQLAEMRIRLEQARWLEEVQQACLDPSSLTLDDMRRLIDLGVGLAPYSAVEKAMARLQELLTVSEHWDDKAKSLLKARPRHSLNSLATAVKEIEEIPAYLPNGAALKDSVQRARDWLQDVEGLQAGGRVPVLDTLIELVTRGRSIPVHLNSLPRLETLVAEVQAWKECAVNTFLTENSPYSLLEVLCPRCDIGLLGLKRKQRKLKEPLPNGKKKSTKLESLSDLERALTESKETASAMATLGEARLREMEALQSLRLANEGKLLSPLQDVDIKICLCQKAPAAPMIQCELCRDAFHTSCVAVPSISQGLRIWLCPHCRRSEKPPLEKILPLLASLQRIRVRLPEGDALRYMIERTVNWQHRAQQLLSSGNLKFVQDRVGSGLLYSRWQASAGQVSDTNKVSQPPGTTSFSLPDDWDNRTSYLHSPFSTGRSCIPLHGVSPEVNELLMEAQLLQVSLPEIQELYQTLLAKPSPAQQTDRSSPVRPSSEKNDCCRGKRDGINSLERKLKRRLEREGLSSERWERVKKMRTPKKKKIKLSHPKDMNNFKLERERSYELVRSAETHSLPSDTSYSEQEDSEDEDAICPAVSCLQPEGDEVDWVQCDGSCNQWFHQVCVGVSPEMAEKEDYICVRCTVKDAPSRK
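Compound dilutions met 200 nM (final) KDM5BΔAP for 10 min at room temperature before substrate addition. The substrate mix held 12.5 µM H3K4me3 with cofactors 25 µM α-ketoglutarate and 50 µM Fe²⁺. NADH signal gain over 30 min defined activity.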
Hits are given with their value; - = inactive; ? = inconclusive; . = not tested or not shown.

SMILES | IP6K1 inhibitor | KDM5B inh
Cc1ccc(C(=O)NCc2nnc3cc(-c4nc(C5CC5)no4)ccn23)cc1C | - | 28.2µM
COC[C@@H]1CCCN1Cc1cc2cc3c(cc2[nH]c1=O)OCO3 | - | 28.2µM
Cc1ccc(C(=O)NCCn2ccn3nc(-c4ccc(C)c(C)c4)cc3c2=O)cc1 | - | ?
COc1cc([C@H]2OC[C@]3(OC(C)=O)[C@@H](c4ccc(O[C@@H]5O[C@H](CO)[C@@H](O)[C@H](O)[C@H]5O)c(OC)c4)OC[C@H]23)ccc1O | - | .
O=C(NCc1ccc(F)cc1)c1nc(-c2ccc(Cl)cc2Cl)c2cnccn12 | - | 56.2µM
CNC(=O)c1cccc(-c2cnc(NC(=O)c3ccncc3)c3c2CCO3)c1 | - | -
COc1ccc(-c2cnc(NCc3ccc(C)cc3)n2C)cc1 | - | ?
CC1(CCCCc2ccccc2)COc2ccc(C(=O)NC3CC3)cc2N1 (stereo unspecified) | - | 28.2µM
CC1(COc2ccc(-c3nc(COc4ccccc4)no3)cn2)CCCNC1 (stereo unspecified) | - | ?
Cc1ccnc(NC(=O)C2c3ccccc3C(=O)N(CC(C)C)C23CCCC3)c1 (stereo unspecified) | - | 22.4µM
Cc1nc2c(OCC(=O)OC(C)(C)C)cccn2c(=O)c1-c1cc(C)n(-c2ccc(Cl)cc2)n1 | - | 28.2µM
CCNC(=O)c1cc2n(n1)CC(c1ccc(Br)cc1)OC2 (stereo unspecified) | - | ?
c1ccc(CCc2nc3nccc(-c4ccco4)n3n2)cc1 | - | 25µM
C=CCNC(=O)c1ccc2cc[nH]c2n1 | - | 45µM
CN(C)C(=O)NC1CCCN(c2ccc3nnc(C4CC4)n3n2)C1 (stereo unspecified) | - | .
O=C(Nc1ccc(F)cc1)c1ccccc1-c1ccccc1 | . | -
CCOCC(=O)N1CCC(Nc2nccnc2OC)CC1 | - | 28µM
Cc1cccnc1C(=O)N[C@@H]1CN(S(C)(=O)=O)C[C@H]1CN(C)C | - | -
CC1(CCCCc2ccccc2)COc2ccc(C(=O)NC3CCOCC3)cc2N1 (stereo unspecified) | - | 35.5µM
COCCNc1nc2c(c(=O)n(C)c(=O)n2C)n1CCOC | . | -
COc1cccc(C(=O)NCc2nnc3c(-c4nc(C)no4)cccn23)c1 | - | 28.2µM
COc1ccc(OC)c(C2=NOC(C(=O)Nc3cc(C)nn3-c3ccccc3)C2)c1 (stereo unspecified) | . | -
O=C(O)CCn1ncc2cc(OC3CCN(C(=O)OC4CCCC4)CC3)ccc21 | - | -
O=C(CCC1CCCC1)NC1CCc2ccccc21 (stereo unspecified) | . | -
COCCNC(=O)C1CCN(Cc2ccccc2-c2ccc(C)c(Cl)c2)CC1 | - | .
SMILES | IP6K1 inhibitor | KDM5B inh
CN(C)c1ncc2c(n1)C(C)(C(=O)NCc1cccc(Cl)c1)CCC2 (stereo unspecified) | - | 39.8µM
Nc1ccc(Cl)cc1/C(=N/Nc1ccccc1)c1ccccc1 | . | -
COc1ccc(Cl)cc1NC(=O)Cn1c(N2CCCCC2)nc(C)c(C)c1=O | - | 20µM
CC(C)n1nnc2cc(C(=O)N(C)CC(=O)Nc3cccc(C#N)c3)ccc21 | . | -
COc1ccc(CN2C[C@H](O)C[C@H]2c2nc(-c3ccc(OC)cc3)no2)cc1 | - | -
CSc1cccc(NC(=O)N2CCC(c3cc(-c4cccc(C)c4)n[nH]3)CC2)c1 | - | ?
COc1ccc(CN2CCC[C@H]2c2nc(-c3ccc(N4CCC(C(N)=O)CC4)nc3)no2)c(O)c1 | - | -
CCC(=O)N1CCN(c2nc3c(s2)CC(C(=O)Nc2ccc(F)cc2)CC3)CC1 (stereo unspecified) | - | -
Cc1ccccc1OCc1nc(C2CN(C(=O)Cc3c[nH]c4ccccc34)C2)no1 | - | -
O=C(O)c1ccc(CN2CCC[C@H]2c2nc(-c3ccc(-c4cncnc4)nc3)no2)cc1 | - | -
O=C(NCc1ccc(Cl)cc1)c1nc2sccn2c1-c1cccc(C(F)(F)F)c1 | - | .
COc1ccc(CN2CCC[C@H]2c2nc(-c3ccnc(N4CCOCC4)c3)no2)cc1 | - | 31.6µM
C=CCCC(CN1CCCOCC1)Oc1ccc2cccc(OC)c2n1 (stereo unspecified) | - | 31.6µM
Cc1ccccc1CN1Cc2nc(-c3cccc(C(N)=O)c3)ccc2OCC1=O | - | 32µM
O=C(c1ccc(N2CCOCC2)nc1)N1CCCC(c2ccccc2)CC1 (stereo unspecified) | - | ?
O=C(Cc1c[nH]c2ncc(-c3cccnc3)cc12)NC1CCC1 | - | -
CC(C)CCN1CCC2(CC1)CN[S+](=O)([O-])c1cccnc1O2 | - | ?
COc1ccc(Cc2nc3nccc(-c4ccc(OC)cc4F)n3n2)cc1 | - | 28µM
COc1cccc(CN2CCNc3cnc(-c4ccccc4)cc3C2)c1 | - | 35.5µM
COCCOc1ncccc1-c1noc([C@@H]2CCCN2Cc2ccc(C(=O)O)cc2)n1 | - | ?

From PubChem
